High-throughput results from PubChem.
Hits are enriched below; roughly 9.3% of the tested compounds scored in any of these assays.
Rab9 prom act: qHTS Assay for Rab9 Promoter Activators; Potency, µM (titrated, usually from 9.22 µM), without a hit: at the highest dose activation, negative = inhibition, usual class: activators; AID 485297, 2010; Huh7 Rab9 promoter-luciferase reporter, luminescence, 24 h; 2.8% of 320,000 active; note: % of control where 0% means no effect; nearly all actives have a fitted effect of over 60% in size
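Steps: seed 1500 Huh7 Rab9-luc cells per well, rest 2 h at 37 °C; add compound in DMSO; incubate 24 h; add luciferase reagent, 10 min ambient; read luminescence.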
SMN2 splice enh: qHTS Assay for Enhancers of SMN2 Splice Variant Expression; HEK293 SMN2-luciferase splicing reporter, luminescence, 30-36 h; Potency, µM (titrated, usually from 46.1 µM), without a hit: top-dose activity change, positive = activation, usual class: activators; 2.8% of 210,000 active; note: % of control where 0% means no effect; nearly all actives have a fitted effect of over 55% in size
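qHTS luciferase splicing reporter: luminescence rises when SMN2 exon 7 is included in transfected HEK293 cells. Compound exposure lasted 30-36 h at 37C, with 4.5 mM final sodium butyrate as control, followed by a ONE-Glo read.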
NPC1 prom act: qHTS Assay for NPC1 Promoter Activators; Huh7 NPC1 promoter luciferase reporter, 24 h; 2.4% of 320,000 active; Potency, µM (top dose mostly 9.22 µM), inactives show top-dose activation, usual class: activators; note: % of control where 0% means no effect; nearly all actives have a fitted effect of over 60% in size
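Compounds in DMSO were transferred onto Huh7 NPC1-luciferase reporter cells pre-incubated 2 h; after 24 h at 37 °C, Amplite reagent was dispensed and luminescence recorded 10 min later.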
ELG1 DNA repair: qHTS screen for small molecules that inhibit ELG1-dependent DNA repair in human embryonic kidney (HEK293T) cells expressing luciferase-tagged ELG1. HEK293T ELG1-luciferase reporter, luminescence, 16 h; DNA damage induced by 5-fluorouridine. Potency, µM (titrated, usually from 46.1 µM), for inactives: at the top dose activity change, negative = inhibition, hits mostly inhibitors. 2.3% of 330,000 active. AID 504467, 2011; note: % is set by controls: 0 for no effect and ±100 for the full control effect; nearly all actives have a fitted effect of over 55% in size
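Overnight (16 hr) co-exposure of 2,000 cells/well to 5-fluorouridine and compound at 37 °C preceded detection. Luciferase was quantified via ONE-Glo luminescence; loss of signal denotes inhibition.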
FLuc modulator: qHTS profiling assay for firefly luciferase inhibitor/activator using purifed enzyme and Km concentrations of substrates (counterscreen for miR-21 project); Luciferin 4-monooxygenase (Photinus pyralis), P08659; purified FLuc, Km substrates, luminescence inhibition; Potency, µM (series often up to 57.5 µM), without a hit: top-dose activity change, negative = inhibition, most hits filed as inhibitors; 6.9% of 360,000 active; AID 588342, 2011;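 note: plate controls were vehicle for no effect and reference inhibitor for full effect; nearly all actives have a fitted effect of over 55% in size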
Target sequence (P08659 whole entry, looked up): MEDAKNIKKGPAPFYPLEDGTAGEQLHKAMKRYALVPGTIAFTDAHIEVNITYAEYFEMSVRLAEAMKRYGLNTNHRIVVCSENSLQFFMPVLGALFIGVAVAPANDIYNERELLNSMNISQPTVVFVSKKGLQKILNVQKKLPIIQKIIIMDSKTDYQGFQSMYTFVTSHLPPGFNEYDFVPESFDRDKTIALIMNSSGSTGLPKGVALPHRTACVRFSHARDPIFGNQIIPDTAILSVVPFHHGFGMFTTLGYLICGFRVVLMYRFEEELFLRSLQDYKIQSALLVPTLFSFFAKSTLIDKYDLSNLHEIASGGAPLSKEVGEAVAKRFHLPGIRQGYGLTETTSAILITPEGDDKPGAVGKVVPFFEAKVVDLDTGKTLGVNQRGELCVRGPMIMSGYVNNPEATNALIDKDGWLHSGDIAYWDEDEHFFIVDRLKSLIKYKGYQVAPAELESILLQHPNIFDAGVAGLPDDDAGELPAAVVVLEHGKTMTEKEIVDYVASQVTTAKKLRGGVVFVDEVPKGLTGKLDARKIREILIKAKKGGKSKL
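Biochemical qHTS of compounds, final roughly 60 µM downward over six points, against 10 nM purified firefly luciferase using Km concentrations of substrates (10 uM D-luciferin, 10 uM ATP) in Tris acetate pH 7.5 buffer; luminescence output.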
ELG1 genotox: qHTS screen for small molecules that induce genotoxicity in human embryonic kidney (HEK293T) cells expressing luciferase-tagged ELG1 | HEK293T ELG1-luciferase reporter, luminescence, 16 h | 1.3% of 330,000 active | AID 504466, 2011 | Potency, µM (highest dose often 46 µM), without a hit: top-dose activity change, positive = activation, most hits filed as activators; note: % of control where 0% means no effect; nearly all actives have a fitted effect of over 60% in size
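Genotoxic stress is detected as increased luminescence from luciferase-tagged ELG1 in HEK293T cells, measured with ONE-Glo after a 16 hr treatment at 37 °C.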
Active calls of the source: *; ? = inconclusive; · = no result given; [ ] = another dose, or the depositor's remark. Calls come from the whole dose curve; as a rule, active = well fitted curve in the direction sought with a large enough effect; inconclusive = small, poorly fitted or top-dose-only effect, or another doubt; inactive = no such curve, though single readings can be large; an effect the other way counts as inactive or inconclusive. Potency is the fitted concentration of half-maximal effect.

SMILES	Rab9 prom act	SMN2 splice enh	NPC1 prom act	ELG1 DNA repair	FLuc modulator	ELG1 genotox
Cc1ccc(-n2ncc3c(NCCCn4ccnc4)ncnc32)cc1	·	·	·	·	12µM*	·
COc1ccc(NC(=O)Cn2cccc2)cc1Cl	-1.5%	5.0%	-0.3%	12.7%	-18.0%	0.8%
c1ccc2oc(SCc3nc4ccccc4s3)nc2c1	·	?	·	·	4.78µM*	·
c1ccc(OCCCn2nnc(-c3cccnc3)n2)cc1	0.5%	-10.8%	-5.7%	3.7%	-3.0%	6.4%
CC1Sc2ccc(S(=O)(=O)N3CCC(C(=O)Nc4ccc(Cl)cc4)CC3)cc2NC1=O (configuration not stated)	-35.5%	·	-31.4%	4.61µM*	-0.4%	-12.0%
O=C(CSc1nnc(-c2ccncc2)n1-c1ccccc1)NCC1CCCO1 (configuration not stated)	-3.5%	·	-0.4%	4.8%	·	2.1%
Cn1c(N=Nc2ccc(N3CCOCC3)cc2)[n+](C)c2ccccc21	-10.0%	-2.9%	-14.1%	-1.4%	7.57µM*	8.9%
CC(=O)c1sc(N/N=C\c2ccc(Br)cc2)nc1C	?	?	?	?	5.36µM*	?
COc1ccc(/C=C2\OC(=O)c3c(OC)cccc32)cc1OC	2.82µM*	?	2.82µM*	?	1.07µM*	?
Cc1cccc(NS(=O)(=O)c2ccc(C)c(C(=O)OCC(=O)Nc3cc(C)on3)c2)c1	-0.3%	20µM*	0.3%	6.7%	2.5%	-5.1%
COc1ccc(NC(=O)C2=C(C)Nc3nc(SCc4ccccc4C)nn3C2c2cc(OC)c(O)c(OC)c2)cc1 (configuration not stated)	·	-8.5%	·	·	4.3%	·
COc1ccc(/C=C/C(=O)NCC(=O)N/N=C/c2cccs2)cc1	3.1%	·	-0.3%	0.1%	2.5%	-0.3%
Cc1cc(C(=O)COC(=O)c2ccc(F)cc2F)c(C)n1C1CC1	2.82µM*	·	2.51µM*	?	0.379µM*	?
Cn1nccc1C(=O)Nc1ccc(S(=O)(=O)N2CCCC2)cc1	16.6%	·	0.3%	-19.6%	3.7%	3.0%
Cc1ccc(CNC(=O)CCCN2C(=O)CCn3nc(-c4cn(C)c5ccccc45)cc32)cc1	·	·	·	·	-3.3%	·
Cc1ccc(C)c(S(=O)(=O)N2CCCC2CNC(=O)C(=O)NCc2ccccn2)c1 (configuration not stated)	-2.3%	·	0.8%	-0.7%	-6.2%	0.9%
C=CCOc1ccc(C(=O)/C=C2/C(=O)Nc3ccccc32)cc1	-1.6%	·	-4.3%	-4.2%	1.51µM*	16.1%
CC1CCCN(c2ccc(C(=O)Nc3cccnc3)cc2[N+](=O)[O-])C1 (configuration not stated)	26.1%	9.1%	23.4%	14.6µM*	?	-9.0%
CC1Sc2ccc(S(=O)(=O)N3CCC(C(=O)N(C)Cc4ccccc4)CC3)cc2NC1=O (configuration not stated)	-5.0%	·	-1.0%	7.3µM*	1.0%	-10.3%
COc1cccc(NC(=S)N(CCC(C)C)C2CCN(C(C)=O)CC2)c1	2.5%	·	-4.7%	0.9%	-1.3%	-3.0%
C=CCn1c(C)cc(C(=O)CSc2nnc(C3CC3)n2C2CC2)c1C	14.8%	·	16.9%	?	3.01µM*	11.5%
CCOc1cc(NS(=O)(=O)c2ccc(OC)cc2)c(OCC)cc1NC(=O)c1ccco1	-0.1%	5.9%	-1.7%	?	8.3%	-1.3%
NS(=O)(=O)c1cc(C(=O)O)c(O)c2ccccc12	·	-4.0%[9.22 µM]	·	·	·	·
CCCCCCCN1C2=NCCCN2c2ccccc21	-20.2%	-15.8%	-3.8%	?	-0.1%	-20.6%
O=C(COc1ccc2ccccc2c1Br)Nc1cccnc1	3.5%	·	?	?	4.78µM*	17.8%
SMILES	Rab9 prom act	SMN2 splice enh	NPC1 prom act	ELG1 DNA repair	FLuc modulator	ELG1 genotox
CCOC(=O)Cn1nnnc1CN(Cc1ccc(OC)cc1)Cc1cc2cc(CC)ccc2[nH]c1=O	2.8%	-5.0%	1.9%	?	-0.4%	-8.3%
CC1(CCc2ccccc2)NC(=O)N(CC(=O)N2CCCCCC2)C1=O (configuration not stated)	1.6%	·	-2.4%	1.8%	1.1%	-0.1%
O=c1c2cc3c(cc2nc2sc(Nc4ccccc4)nn12)OCO3	·	16.2%	·	·	3.01µM*	·
CCOc1ccc(N(CC(=O)NCc2ccc(C)cc2)S(=O)(=O)c2c(C)noc2C)cc1	·	-2.4%	·	·	2.9%	·
O=C(Oc1c(CN2CCOCC2)cc(Cl)c2cccnc12)c1ccccc1F	-33.3%	-94.4%	-39.3%	10.3µM*	0.6%	-14.9%
Cc1ccc(S(=O)(=O)/N=C2\C=C(Nc3cccc(C(=O)O)c3)C(=O)c3ccccc32)cc1	?	·	-7.1%	23.1µM*	?	-33.9%
CCN(CC)CCNC(=O)c1cc2c(-c3cccc(OC)c3)nn(C)c2s1	-10.4%	-68.7%	1.3%	?	2.8%	5.3%
COc1ccc(OCC(=O)OCc2cc(=O)n3nc(-c4cccs4)sc3n2)cc1	·	·	·	·	-1.1%	·
CCOc1cc(N2CCOCC2)c(OCC)cc1NC(=O)c1cc(-c2ccco2)nc2ccccc12	-5.6%	-22.2%	-6.7%	2.59µM*	-7.6%	-12.8%
CCCc1cc(C(=O)NNC(=S)Nc2cccc(C)c2)cs1	2.51µM*	5.62µM*	?	?	10.7µM*	9.3%
CCCCOc1ccc(C2=NNC(=O)CC2)cc1	14.0%	-7.3%[1.84 µM]	11.8%	?	?	?
